TDP1 cell CPT – growth inhibition of DT40 Tdp1-/-;hTDP1 cells with camptothecin (screen for TDP1 inhibitors); chicken DT40 Tdp1-/-;hTDP1 cells + 20 nM CPT, ATP luminescence, 48 h; Potency, µM (highest dose often 46.2 µM), without a hit: at the top dose activity change, negative = growth inhibition, most hits filed as inhibitors; actives 12% (n = 420,000); AID 686979; also: % is scaled to controls: 0 for no effect and ±100 for the full control effect; nearly all actives have a fitted effect of over 55% in size
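Cell growth measured by CellTiter-Glo luminescence after a minimum 48 h, 37 C compound exposure with 20 nM CPT in Tdp1-knockout DT40 cells stably expressing hTDP1, seeded 400/well; qHTS titration format.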
DT40 TDP1 no CPT – qHTS for Inhibitors of human tyrosyl-DNA phosphodiesterase 1 (TDP1): qHTS in cells in absence of CPT. DT40 Tdp1-/- hTDP1 cells, no CPT, ATP luminescence, 48 h. AID 686978, 2013. Potency, µM (doses to about 46.2 µM), for inactives: top-dose activity change, negative = growth inhibition, hits mostly inhibitors. actives 15% (n = 420,000); also: % is scaled to controls: 0 for no effect and ±100 for the full control effect; nearly all actives have a fitted effect of over 55% in size
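Luminescent ATP content (CellTiter-Glo) served as the growth readout. Knockout chicken DT40 cells expressing human TDP1 were exposed to compounds without camptothecin for a minimum 48 hr at 37 °C.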
HT1080-NT tox – kills 2HG-producing HT-1080-NT fibrosarcoma cells; HT-1080-NT fibrosarcoma viability, CellTiter-Glo ATP luminescence, 48 h; Potency, µM (titrated, usually from 46.1 µM), for the others: at the highest dose activity, negative = less viability, usual class: cytotoxic; actives 1.6% (n = 360,000); AID 686970;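 also: NT is the 2HG producing partner of a matched IDH1 knockdown line; 0% = DMSO-treated cells and -100% = media-only wells without cells; nearly all actives have a fitted effect of over 55% in size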
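Viability of the 2HG-overproducing fibrosarcoma line after 48 hours of compound exposure at 37 degrees C was determined by luminescence with CellTiter-Glo, and concentration-effect curves were then fitted and categorized.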
HT1080 IDH1KD tx – kills HT-1080 cells with IDH1 knockdown; HT-1080 IDH1 knockdown viability, ATP luminescence, 48 h; AID 686971; Potency, µM (top dose mostly 46.1 µM), for the others: at the highest dose activity, negative = toxicity, hits mostly cytotoxic; actives 2% (n = 360,000);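 also: 0% = DMSO wells and -100% = cell-free medium wells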
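Viability of IDH1-knockdown HT-1080 fibrosarcoma cells was assessed by CellTiter-Glo after 48 h at 37 °C with titrated compound; concentration-effect curves were classified by fit quality and response size.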
HepG2 tox – HepG2 cytotoxicity, counter-screen for TGF-b inhibitors; actives 0.76% (n = 410,000); AID 588856; HepG2 CAGA-GFP viability, ATP luminescence, 18 h; Potency, µM (top dose mostly 46.1 µM), for inactives: at the highest dose activity change, negative = cytotoxicity, most hits filed as cytotoxic
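CellTiter-Glo luminescence gave cytotoxicity after 18 hours at 37 degrees C. The cells were HepG2 CAGA-GFP in 1% FBS DMEM, stimulated with 500 pg/mL TGF-beta after compound addition. %Activity was normalised to no-cell wells (complete cell-killing) and DMSO (no toxicity), and curves were fitted and classified.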
TGFb inhibitor – inhibitors of TGF-b signaling; HepG2 CAGA-GFP TGF-b/SMAD3 reporter, GFP fluorescence, 18 h; TGF-beta stimulated, 500 pg/mL final; Potency, µM (top dose mostly 46.1 µM), for the others: top-dose activity, negative = inhibition, actives largely listed as inhibitors; actives 1.2% (n = 410,000); AID 588855; also: % is scaled to controls: 0 for no effect and ±100 for the full control effect; nearly all actives have a fitted effect of over 65% in size
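Per well, imaged GFP fluorescence of HEPG2 CAGA-GFP cells gives the signal; cells get compound, then TGF-beta (500 pg/mL final), 18 h at 37 degrees C; %Activity versus -TGF-beta and +DMSO controls.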
Numbers without * were called inactive; u = inconclusive; x = no result shown. Most compounds without a hit are left out; they make up all but 17% or so of the library. Calls follow the shape of the dose curve; as a rule, active = well fitted curve in the direction sought with a large enough effect; inconclusive = small, poorly fitted or top-dose-only effect, or another doubt; inactive = no such curve, though single readings can be large; an effect the other way counts as inactive or inconclusive. Potency is read from the fitted curve at half-maximal effect.

SMILES | TDP1 cell CPT | DT40 TDP1 no CPT | HT1080-NT tox | HT1080 IDH1KD tx | HepG2 tox | TGFb inhibitor
COc1cc(CNC(=O)c2cc3n(n2)CCCN(Cc2ccc(C)cc2)C3=O)cc(OC)c1OC | u | u | x | x | -16% | -29%
Cc1cc(N2CCOCC2)nc(SCC(=O)c2ccc(Cl)cc2)n1 | 16µM* | u | 8% | 3% | -2% | 2%
COC(=O)CCc1sc(Nc2ccccc2)nc1-c1ccc(OC)cc1 | u | 16µM* | -2% | -2% | -11% | 18%
Cc1ccc2cccc(OCCOCCOc3ccccc3Br)c2n1 | u | 21µM* | 3% | -4% | -37% | -11%
CCOc1ccccc1CNc1ncnc2onc(-c3ccc(F)cc3)c12 | 16µM* | 23µM* | x | x | -7% | 3%
Cc1c(Cc2ccccc2)sc(NC(=O)c2ccco2)c1C(N)=O | -24% | u | u | u | -3% | -5%
CN1C(=O)Cc2cc(S(=O)(=O)CCC(=O)Nc3ccc(Cl)cc3)ccc21 | -27% | 2% | x | x | -18% | u
c1cc2c(cc1C1CCCCC1)c1c3n2CCN=C3CCC1 | u | u | 21µM* | u | -119% | u
N[C@@](C(=O)O)(c1ccc(P(=O)(O)O)cc1)C1CC1 | -3% | -8% | x | x | x | x
Cc1ccc(OCCOc2cccc3ccc(C)nc23)c([N+](=O)[O-])c1 | u | 16µM* | -20% | -8% | -18% | 2%
C#CC(=O)N(c1ccc(OC)cc1OC)C(C(=O)NC1CCCC1)c1cccs1 (configuration not stated) | u | 2.1µM* | 0.92µM* | u | -52% | u
CC1=NNC(=O)C1CC(=O)N/N=C/C(Br)=C/c1ccccc1 (configuration not stated) | 21µM* | 21µM* | 9% | -2% | -33% | u
COc1ccc(C)c2sc(N(Cc3cccnc3)C(=O)CCc3ccccc3)nc12 | u | 15µM* | x | x | -3% | -20%
CN(C)NC(=O)c1ccc([N+](=O)[O-])s1 | u | 16µM* | u | 0% | -12% | -20%
COC(=O)Nc1ccc(SCC(=O)c2cccc([N+](=O)[O-])c2)cc1 | u | 21µM* | u | u | -40% | u
COc1ccccc1N1CCN(C(=O)Cn2c(=O)nc(-c3ccccc3)c3ccccc32)CC1 | u | 15µM* | x | x | -29% | u
Cc1ccc(C)c(NC(=O)CCCN2C(=O)C(c3ccccc3)Oc3cccnc32)c1 (configuration not stated) | 18µM* | 23µM* | x | x | -18% | 4%
O=C(Nc1cccc2ccccc12)C12CC3CC(C1)CC(n1cnc([N+](=O)[O-])n1)(C3)C2 | 23µM* | 26µM* | -11% | -9% | -2% | 4%
Cc1ccc(F)c(S(=O)(=O)NC(=O)C2(C)CCN2C(=O)Cc2ccc(-c3ccccc3)cc2)c1 (configuration not stated) | -13% | u | -11% | 0% | 0% | 1%
CCN1C(=O)[C@H]2[C@@H](c3ccc(SC4CCCCC4)c(OC)c3)N3CCCC[C@@]3(C(=O)OC)[C@H]2C1=O | u | 23µM* | -28% | u | -20% | u
COCCn1c(=O)c(-c2ccc(Cl)cc2)nc2cnc(OCc3ccccc3)nc21 | 17% | 22% | x | x | x | x

Assay outcomes: PubChem, National Center for Advancing Translational Sciences (NCATS)
